PAFAH1B2 FP inh – PAFAH1B2 enzyme inhibitors, primary screen, biochemical, fluorescence polarization, human; recombinant PAFAH1B2, FP-rhodamine activity probe; inhibition, % at 3.39 µM; hit rate 1.2% among 340,000;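 active = inhibition above the mean of all tested compounds plus 3 SD, cut at about 24% in these data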;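 note: 0% = enzyme with DMSO and 100% = wells lacking PAFAH1B2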
pPAFAH FP inh – pPAFAH enzyme inhibitors, primary screen, biochemical, fluorescence polarization, human; hit rate 1.5% among 330,000; recombinant pPAFAH, FP-rhodamine probe fluorescence polarization; inhibition, % at 3.39 µM;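 active = inhibition above the mean inhibition across the screen plus 3 SD, cut at about 25% in these data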;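 note: inhibitors block binding of the rhodamine activity-based probe so polarization drops; 0% = enzyme with DMSO and 100% = wells lacking pPAFAH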
Pemphigus Ab inh – inhibitors of pemphigus antibody binding to DSG3, primary screen, biochemical, bead-based, flow cytometry, scFv-GFP. DSG3-coupled beads, scFv-anti-DSG3-GFP binding; hits give low values. binding (percent of control), % at 10 µM. hit rate 0.48% among 310,000. AID 588358, 2011;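 active = binding more than 3 SD below its plate's average and above zero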;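 note: hits lower antibody fragment binding to DSG3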
PAFAH2 FP inh – PAFAH2 enzyme inhibitors, primary screen, biochemical, fluorescence polarization, human | inhibition, % at 3.39 µM | recombinant PAFAH2, FP-rhodamine activity probe | hit rate 0.99% among 340,000 | Platelet-activating factor acetylhydrolase 2, cytoplasmic (Homo sapiens), Q99487;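 active = inhibition above the mean over all tested compounds plus 3 SD, cut at about 30% in these data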;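 note: inhibitors block probe labeling of enzyme so polarization drops; 0% = enzyme with DMSO and 100% = wells lacking PAFAH2 protein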
PAFAH1B3 inh – PAFAH1B3 enzyme inhibitors, primary screen, biochemical, fluorescence polarization, human; Platelet-activating factor acetylhydrolase IB subunit alpha1 (Homo sapiens), Q15102; AID 492972, 2010; hit rate 0.28% among 340,000; recombinant PAFAH1B3, FP-rhodamine probe; inhibition, % at 3.39 µM;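 active = inhibition above the screen-wide average of all tested compounds plus 3 SD, cut at about 25% in these data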;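 note: 0% = enzyme with DMSO only and 100% = wells lacking PAFAH1B3 protein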
M18AAP inhibitor – PfM18AAP inhibitors, malaria aminopeptidase, primary screen, biochemical, QFRET, recombinant enzyme. M18 aspartyl aminopeptidase (Plasmodium falciparum 3D7). H-Glu-NHMec fluorogenic cleavage. inhibition, % at 7.35 µM. hit rate 1.2% among 290,000. AID 1822, 2009;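 active = inhibition above the campaign mean inhibition over all tested compounds plus 3 SD, cut at about 28% in these data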;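 note: 0% = plate median of test compound wells and 100% = 2 mM ZnCl2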
* = called active by the depositor; x = no result shown. Shown are actives, neighbours in structure and some others; about 3.8% of the full set was active somewhere.

SMILES	PAFAH1B2 FP inh	pPAFAH FP inh	Pemphigus Ab inh	PAFAH2 FP inh	PAFAH1B3 inh	M18AAP inhibitor
CCOc1ncccc1C(=O)OCC(=O)Nc1ccc(-c2nc3ccc(C)cc3s2)cc1	0.1	24.6*	75.6	17.6	-3.0	-1.9
Cc1cc([N+](=O)[O-])nn1CC(=O)NCCCN1CCOCC1	2.4	2.4	104.6	11.5	4.4	-4.2
CC1CC(CC(=O)NNc2nc(-c3ccccc3)cs2)C(=O)O1 (stereo unspecified)	5.2	2.1	94.7	0.7	-3.3	22.8
O=C(c1cccc2nc3ccccc3nc12)N1CCOCC1	3.2	5.0	111.6	0.6	2.5	-15.9
O=C(c1cc2ccccc2oc1=O)N(c1ccc(Cl)cc1)C1C=CS(=O)(=O)C1 (stereo unspecified)	-0.8	-3.8	99.1	2.6	7.4	-5.7
Cc1c(Cl)sn(-c2ccc(Cl)cc2)c1=O	-6.9	x	72.3	-4.6	-9.2	57.5*
C/C(C/C(C)=C1/SC(=S)NC1=O)=C1\SC(=S)NC1=O	5.9	x	103.5	12.4	15.3	29.5*
O=C(O)c1ccc(N=Nc2c(O)[nH]c3ccc(Br)cc23)cc1	33.4*	4.1	108.8	-0.4	15.9	4.1
C=CCSC1=N/C(=C\c2sccc2C)C(=O)S1	-0.5	1.1	97.7	7.2	5.1	-0.6
N#Cc1ccsc1NC(=O)CSc1nncs1	2.7	10.8	107.6	13.4	12.7	x
CC(C)(C)c1cc(CCC(=O)NNC(=S)NC(=O)c2ccccc2)cc(C(C)(C)C)c1O	-0.6	4.9	96.3	0.5	0.9	28.7*
COc1cc(C2(c3ccc(O)c(OC)c3)C(=O)Nc3c(Br)cc(Br)cc32)ccc1O	24.9*	1.2	97.8	6.3	7.4	x
COCCNC(=O)C1Nc2ccc(C(F)(F)F)cc2C2C=CCC12 (stereo unspecified)	8.3	10.5	95.8	4.8	14.3	x
CC1CCCN(C(=O)CSc2nnc(-c3cccnc3)n2C2CCCCC2)C1 (stereo unspecified)	8.4	-3.1	61.0*	5.2	-2.4	-4.2
CC(C)(C)c1ccc(C(=O)NCCC(=O)NCc2ccc(F)cc2)cc1	x	x	94.7	x	x	x
CCOC(=O)c1[nH]c(=O)[nH]c1CNc1ccccc1C#N	3.7	4.4	94.5	10.9	6.7	1.8
S=C(NCCCN1CCOCC1)Nc1ccc(Nc2ccccc2)cc1	2.9	3.0	108.5	6.9	3.9	3.3
O=C(COC(=O)c1cnccn1)c1ccc(Br)cc1	26.1*	-3.6	x	2.5	3.8	3.4
CCOCC(=O)Nc1cccc(OC)c1	3.6	3.3	x	-0.6	1.9	2.3
CC1(C)Cc2c(c(N3CCCC3)nc3sc(C(=O)Nc4ccccc4)c(N)c23)CO1	3.7	14.9	92.0	3.4	-0.7	22.6
CC(C)(C)c1ccc(C(=O)O)c(C(=O)c2ccccc2)c1	5.6	0.0	107.8	2.3	13.9	-0.7
Cc1cc(=O)oc2c3c(cc(OCC(=O)NCCCn4ccnc4)c12)OC(C)(C)CC3	8.3	10.6	93.0	19.6	3.0	1.6
CS(=O)(=O)c1nc(-c2ccccc2)cc(C(F)(F)F)n1	-1.7	25.1*	x	-4.0	3.0	-2.0
CCNC(=S)/N=C(/Nc1ccccc1)Nc1nc(C)cc(C)n1	x	0.6	106.2	x	x	29.8*
[C-]#[N+][C@H](O[C@@H]1O[C@H](CO)[C@@H](O)[C@H](O)[C@H]1O)c1ccccc1	4.2	7.5	96.4	-4.9	0.4	x
